Data: the supplement of paper PMC11732987, “Enantioselective OTUD7B fragment discovery through chemoproteomics screening and high-throughput optimisation” (Communications Chemistry, 2025)

What was measured:
Assay in all cases: log2 ratio of Biotin-Ahx-Ub-VS probe labelling (fragment/DMSO); higher = less target engagement (more negative = stronger competition), active = hit call of the paper (q ≤ 0.05, log2 ratio ≤ -1)
Conditions in all cases: compound concentration: 200 uM; treatment time: 3 h
[1] = molecular target: T1, ALG13 (UniProt Q9NP73)
T1 sequence (whole entry): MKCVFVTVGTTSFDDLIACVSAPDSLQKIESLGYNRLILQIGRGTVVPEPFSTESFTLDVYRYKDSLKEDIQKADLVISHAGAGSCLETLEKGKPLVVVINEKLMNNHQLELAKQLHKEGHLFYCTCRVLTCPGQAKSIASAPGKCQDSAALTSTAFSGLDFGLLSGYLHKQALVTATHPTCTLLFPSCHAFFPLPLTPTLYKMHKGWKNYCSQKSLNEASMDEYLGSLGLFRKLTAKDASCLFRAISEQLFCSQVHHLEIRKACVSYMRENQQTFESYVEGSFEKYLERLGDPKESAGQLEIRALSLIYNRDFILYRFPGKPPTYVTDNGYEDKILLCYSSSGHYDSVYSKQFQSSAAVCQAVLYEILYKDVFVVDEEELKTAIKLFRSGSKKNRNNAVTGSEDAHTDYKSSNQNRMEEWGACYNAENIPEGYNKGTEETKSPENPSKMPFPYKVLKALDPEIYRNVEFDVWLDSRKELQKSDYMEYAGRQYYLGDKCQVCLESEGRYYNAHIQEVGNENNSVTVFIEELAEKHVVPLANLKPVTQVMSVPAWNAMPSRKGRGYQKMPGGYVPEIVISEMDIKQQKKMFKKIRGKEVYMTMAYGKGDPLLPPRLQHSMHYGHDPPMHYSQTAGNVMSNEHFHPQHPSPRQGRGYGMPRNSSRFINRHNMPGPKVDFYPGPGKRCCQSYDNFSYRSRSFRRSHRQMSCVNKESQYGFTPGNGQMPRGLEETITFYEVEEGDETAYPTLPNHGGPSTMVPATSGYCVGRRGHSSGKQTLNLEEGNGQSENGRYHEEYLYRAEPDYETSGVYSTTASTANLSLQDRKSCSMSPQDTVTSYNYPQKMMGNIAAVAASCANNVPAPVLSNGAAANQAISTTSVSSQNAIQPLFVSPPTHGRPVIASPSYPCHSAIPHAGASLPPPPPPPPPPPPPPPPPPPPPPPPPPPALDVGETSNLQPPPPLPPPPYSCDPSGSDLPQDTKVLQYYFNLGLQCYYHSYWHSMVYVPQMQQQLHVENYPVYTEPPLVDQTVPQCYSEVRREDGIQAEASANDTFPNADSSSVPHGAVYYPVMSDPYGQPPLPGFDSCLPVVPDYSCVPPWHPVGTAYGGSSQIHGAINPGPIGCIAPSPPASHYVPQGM
In short: (§1)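 Triplicate samples of HEK293T lysate, 495 µg each, received fragment at 200 µM or vehicle for 3 h, followed by Biotin-Ahx-Ub-VS (0.5 µM final) for 1 h. After NeutrAvidin enrichment of labelled DUBs and LysC/trypsin digestion, peptides were run by diaPASEF LC-MS/MS. The values are average log2 fragment/vehicle ratios from global-median-normalised Spectronaut label-free quantities, tested by unpaired t-test on proteins having ≥2 unique peptides.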

[2] = molecular target: ATXN3 (UniProt P54252)
Sequence of ATXN3 (P54252 whole entry): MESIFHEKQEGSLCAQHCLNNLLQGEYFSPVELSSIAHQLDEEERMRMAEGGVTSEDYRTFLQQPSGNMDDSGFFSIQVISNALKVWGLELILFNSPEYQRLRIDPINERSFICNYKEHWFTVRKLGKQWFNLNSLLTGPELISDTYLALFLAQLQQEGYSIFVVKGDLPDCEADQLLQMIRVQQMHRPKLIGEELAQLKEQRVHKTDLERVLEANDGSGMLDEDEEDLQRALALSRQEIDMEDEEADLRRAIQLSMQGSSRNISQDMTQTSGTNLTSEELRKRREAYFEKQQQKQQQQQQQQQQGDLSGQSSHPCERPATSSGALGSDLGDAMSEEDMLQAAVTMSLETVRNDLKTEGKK
In short: as §1

[3] = molecular target: T2, BAP1 (UniProt Q92560)
T2 sequence (whole entry): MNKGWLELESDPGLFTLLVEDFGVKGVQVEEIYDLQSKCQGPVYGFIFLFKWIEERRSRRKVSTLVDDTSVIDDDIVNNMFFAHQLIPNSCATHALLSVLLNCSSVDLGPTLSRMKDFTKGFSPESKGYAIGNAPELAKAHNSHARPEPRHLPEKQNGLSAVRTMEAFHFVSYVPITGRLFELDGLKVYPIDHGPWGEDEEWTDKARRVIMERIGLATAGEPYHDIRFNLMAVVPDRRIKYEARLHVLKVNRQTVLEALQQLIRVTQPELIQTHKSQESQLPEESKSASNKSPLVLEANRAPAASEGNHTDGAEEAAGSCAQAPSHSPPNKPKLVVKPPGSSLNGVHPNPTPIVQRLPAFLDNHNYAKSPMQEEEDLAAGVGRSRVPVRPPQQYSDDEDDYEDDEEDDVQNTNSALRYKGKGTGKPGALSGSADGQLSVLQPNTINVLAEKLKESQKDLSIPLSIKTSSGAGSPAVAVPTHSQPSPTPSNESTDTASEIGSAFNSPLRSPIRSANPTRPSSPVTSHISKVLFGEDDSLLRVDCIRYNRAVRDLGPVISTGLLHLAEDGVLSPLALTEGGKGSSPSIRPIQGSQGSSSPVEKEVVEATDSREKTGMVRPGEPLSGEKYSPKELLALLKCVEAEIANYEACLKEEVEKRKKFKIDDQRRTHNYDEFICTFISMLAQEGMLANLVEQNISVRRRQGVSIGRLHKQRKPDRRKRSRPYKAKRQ
In short: as §1

[4] = molecular target: EIF3F (UniProt O00303)
Sequence of EIF3F (O00303 whole entry): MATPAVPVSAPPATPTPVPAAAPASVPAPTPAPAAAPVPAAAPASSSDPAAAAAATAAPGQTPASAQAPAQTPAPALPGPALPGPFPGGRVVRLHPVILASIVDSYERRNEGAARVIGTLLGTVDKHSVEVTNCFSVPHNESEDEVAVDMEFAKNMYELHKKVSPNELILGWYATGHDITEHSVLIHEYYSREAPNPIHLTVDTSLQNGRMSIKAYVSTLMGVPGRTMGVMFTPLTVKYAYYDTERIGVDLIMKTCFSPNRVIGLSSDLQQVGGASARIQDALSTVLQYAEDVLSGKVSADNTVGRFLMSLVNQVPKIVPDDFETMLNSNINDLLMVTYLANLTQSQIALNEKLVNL
In short: as §1

[5] = molecular target: EIF3H (UniProt O15372)
Sequence of EIF3H (O15372 whole entry): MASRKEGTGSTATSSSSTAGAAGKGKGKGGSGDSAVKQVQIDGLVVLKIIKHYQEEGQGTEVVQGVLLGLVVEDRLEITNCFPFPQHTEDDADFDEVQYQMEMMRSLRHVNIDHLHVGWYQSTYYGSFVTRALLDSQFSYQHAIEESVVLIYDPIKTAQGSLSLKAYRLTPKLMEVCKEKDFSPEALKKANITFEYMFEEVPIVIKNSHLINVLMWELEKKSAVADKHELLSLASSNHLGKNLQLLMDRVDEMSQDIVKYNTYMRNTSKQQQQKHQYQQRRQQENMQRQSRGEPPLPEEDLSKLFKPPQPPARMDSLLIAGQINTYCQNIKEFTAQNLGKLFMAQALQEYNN
In short: as §1

[6] = molecular target: T3, FAM105A (UniProt Q9NUU6)
T3 sequence (whole entry): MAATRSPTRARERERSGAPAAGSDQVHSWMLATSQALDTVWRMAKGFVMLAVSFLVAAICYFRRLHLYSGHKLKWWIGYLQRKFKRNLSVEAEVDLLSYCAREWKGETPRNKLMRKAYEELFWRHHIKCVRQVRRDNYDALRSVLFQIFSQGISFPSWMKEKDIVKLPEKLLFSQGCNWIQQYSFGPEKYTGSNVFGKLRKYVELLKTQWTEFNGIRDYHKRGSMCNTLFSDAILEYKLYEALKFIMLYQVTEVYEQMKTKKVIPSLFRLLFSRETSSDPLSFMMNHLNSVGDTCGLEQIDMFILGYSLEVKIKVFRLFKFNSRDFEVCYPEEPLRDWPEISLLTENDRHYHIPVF
In short: as §1

[7] = molecular target: OTUB1 (UniProt Q96FW1)
Sequence of OTUB1 (Q96FW1 whole entry): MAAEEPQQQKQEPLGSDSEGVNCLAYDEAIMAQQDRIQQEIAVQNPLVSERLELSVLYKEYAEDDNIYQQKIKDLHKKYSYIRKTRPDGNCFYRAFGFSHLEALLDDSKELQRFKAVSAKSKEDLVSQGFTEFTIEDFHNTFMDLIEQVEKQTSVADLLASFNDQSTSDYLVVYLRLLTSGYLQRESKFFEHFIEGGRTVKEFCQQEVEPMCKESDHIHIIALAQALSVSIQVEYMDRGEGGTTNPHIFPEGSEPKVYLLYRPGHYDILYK
In short: as §1

[8] = molecular target: T4, OTUD4 (UniProt Q01804)
T4 sequence (whole entry): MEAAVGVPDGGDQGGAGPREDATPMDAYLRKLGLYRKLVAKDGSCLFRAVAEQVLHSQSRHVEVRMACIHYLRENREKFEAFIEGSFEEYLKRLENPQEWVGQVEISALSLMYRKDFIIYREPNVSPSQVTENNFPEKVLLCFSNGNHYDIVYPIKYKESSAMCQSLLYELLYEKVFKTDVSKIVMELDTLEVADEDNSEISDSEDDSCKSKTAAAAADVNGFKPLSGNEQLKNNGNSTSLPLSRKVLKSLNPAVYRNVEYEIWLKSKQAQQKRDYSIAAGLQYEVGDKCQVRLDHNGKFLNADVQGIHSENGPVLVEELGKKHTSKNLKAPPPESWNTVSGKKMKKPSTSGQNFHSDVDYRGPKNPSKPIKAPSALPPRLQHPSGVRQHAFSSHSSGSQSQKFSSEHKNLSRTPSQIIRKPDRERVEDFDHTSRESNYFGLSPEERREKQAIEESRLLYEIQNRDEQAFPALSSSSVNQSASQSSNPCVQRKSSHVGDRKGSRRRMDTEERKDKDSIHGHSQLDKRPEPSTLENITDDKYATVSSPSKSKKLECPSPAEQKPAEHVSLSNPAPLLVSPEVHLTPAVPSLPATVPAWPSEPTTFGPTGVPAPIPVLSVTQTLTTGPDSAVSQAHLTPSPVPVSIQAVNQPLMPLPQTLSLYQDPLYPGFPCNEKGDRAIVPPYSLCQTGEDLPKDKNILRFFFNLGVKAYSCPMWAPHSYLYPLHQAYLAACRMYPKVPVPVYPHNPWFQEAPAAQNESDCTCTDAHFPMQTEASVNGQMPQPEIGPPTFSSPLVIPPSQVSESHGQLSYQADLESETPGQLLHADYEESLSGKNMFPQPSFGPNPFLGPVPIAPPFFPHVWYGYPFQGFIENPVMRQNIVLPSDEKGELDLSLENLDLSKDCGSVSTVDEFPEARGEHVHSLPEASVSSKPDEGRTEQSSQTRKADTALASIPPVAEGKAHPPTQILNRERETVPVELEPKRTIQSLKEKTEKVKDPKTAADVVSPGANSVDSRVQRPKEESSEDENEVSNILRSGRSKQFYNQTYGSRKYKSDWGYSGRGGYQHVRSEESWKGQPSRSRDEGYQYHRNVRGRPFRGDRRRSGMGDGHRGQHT
In short: as §1

[9] = molecular target: T5, OTUD5 (UniProt Q96G74)
T5 sequence (whole entry): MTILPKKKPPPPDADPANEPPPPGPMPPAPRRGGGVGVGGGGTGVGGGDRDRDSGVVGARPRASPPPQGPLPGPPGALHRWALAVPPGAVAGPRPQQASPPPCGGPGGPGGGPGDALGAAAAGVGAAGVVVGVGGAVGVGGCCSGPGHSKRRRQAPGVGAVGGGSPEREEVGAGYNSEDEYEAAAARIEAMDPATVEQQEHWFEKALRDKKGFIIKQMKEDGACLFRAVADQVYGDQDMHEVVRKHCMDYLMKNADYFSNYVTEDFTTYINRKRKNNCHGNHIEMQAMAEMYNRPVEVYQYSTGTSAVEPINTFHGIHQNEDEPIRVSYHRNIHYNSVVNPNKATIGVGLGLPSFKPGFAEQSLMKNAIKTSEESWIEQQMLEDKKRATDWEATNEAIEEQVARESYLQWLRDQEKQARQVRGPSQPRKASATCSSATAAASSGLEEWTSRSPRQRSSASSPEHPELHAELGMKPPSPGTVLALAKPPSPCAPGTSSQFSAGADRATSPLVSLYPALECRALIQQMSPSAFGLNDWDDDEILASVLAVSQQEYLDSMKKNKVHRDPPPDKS
In short: as §1

Measured: log2 ratio of Biotin-Ahx-Ub-VS probe labelling

Cl.O=C(CCl)N1CCc2ncncc2C1
inactive: [1] -0.17 | [2] -0.297 | [3] -0.732 | [4] -0.328 | [5] -0.29 | [6] 0.0971 | [7] -0.263 | [8] -0.304 | [9] -0.373
